Inconclusive results are not listed. The source made the active and inactive calls. The calls were made as follows: active = hit-call score of the fitted dose curve at least 0.9, where 1 is the maximum; inconclusive = response in the unintended direction; inactive = score below 0.9.

Sequence of human Peripheral-type Benzodiazepine Receptor (PBR), TSPO (gene 706) (P30536 whole entry, looked up): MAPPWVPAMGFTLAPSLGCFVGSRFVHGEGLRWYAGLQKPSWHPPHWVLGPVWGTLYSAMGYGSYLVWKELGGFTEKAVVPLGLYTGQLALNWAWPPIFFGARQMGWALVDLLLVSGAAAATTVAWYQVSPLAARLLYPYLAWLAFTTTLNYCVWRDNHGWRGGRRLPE
Sequence of rat Peripheral-type Benzodiazepine Receptor (PBR), Tspo (gene 24230) (P16257 whole entry, looked up): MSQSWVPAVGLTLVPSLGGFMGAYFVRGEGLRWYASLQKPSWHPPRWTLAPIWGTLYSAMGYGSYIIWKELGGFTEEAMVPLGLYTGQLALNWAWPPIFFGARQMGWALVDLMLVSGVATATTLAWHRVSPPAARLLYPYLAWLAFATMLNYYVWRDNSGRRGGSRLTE
Sequence of chimpanzee Androgen Receptor (AR), AR (gene 747460) (O97775 whole entry, looked up): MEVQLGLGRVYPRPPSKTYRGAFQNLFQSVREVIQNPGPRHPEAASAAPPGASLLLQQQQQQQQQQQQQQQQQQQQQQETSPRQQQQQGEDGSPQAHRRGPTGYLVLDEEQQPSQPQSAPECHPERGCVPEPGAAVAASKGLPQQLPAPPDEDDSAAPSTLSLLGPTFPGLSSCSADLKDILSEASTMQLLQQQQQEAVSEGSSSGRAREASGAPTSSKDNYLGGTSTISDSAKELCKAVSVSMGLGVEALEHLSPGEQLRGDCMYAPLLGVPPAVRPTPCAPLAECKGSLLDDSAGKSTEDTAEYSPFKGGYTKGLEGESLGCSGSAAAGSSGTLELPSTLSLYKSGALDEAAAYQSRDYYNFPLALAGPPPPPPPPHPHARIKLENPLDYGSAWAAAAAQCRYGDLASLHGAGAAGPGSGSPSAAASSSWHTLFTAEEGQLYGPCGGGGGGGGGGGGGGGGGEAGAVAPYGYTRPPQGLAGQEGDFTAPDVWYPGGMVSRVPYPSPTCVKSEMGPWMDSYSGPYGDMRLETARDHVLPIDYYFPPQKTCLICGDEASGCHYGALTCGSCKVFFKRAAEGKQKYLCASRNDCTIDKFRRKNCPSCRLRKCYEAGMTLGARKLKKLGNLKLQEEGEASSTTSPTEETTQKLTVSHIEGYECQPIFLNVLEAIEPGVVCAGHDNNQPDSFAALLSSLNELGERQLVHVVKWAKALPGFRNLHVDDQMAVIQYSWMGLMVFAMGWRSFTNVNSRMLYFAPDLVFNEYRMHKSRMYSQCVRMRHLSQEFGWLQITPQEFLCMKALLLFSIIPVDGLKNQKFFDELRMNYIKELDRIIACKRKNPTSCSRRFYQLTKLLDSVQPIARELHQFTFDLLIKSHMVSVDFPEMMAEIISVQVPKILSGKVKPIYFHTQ
Sequence of human Constitutive Androstane Receptor (CAR), NR1I3 (gene 9970) (Q14994 whole entry, looked up): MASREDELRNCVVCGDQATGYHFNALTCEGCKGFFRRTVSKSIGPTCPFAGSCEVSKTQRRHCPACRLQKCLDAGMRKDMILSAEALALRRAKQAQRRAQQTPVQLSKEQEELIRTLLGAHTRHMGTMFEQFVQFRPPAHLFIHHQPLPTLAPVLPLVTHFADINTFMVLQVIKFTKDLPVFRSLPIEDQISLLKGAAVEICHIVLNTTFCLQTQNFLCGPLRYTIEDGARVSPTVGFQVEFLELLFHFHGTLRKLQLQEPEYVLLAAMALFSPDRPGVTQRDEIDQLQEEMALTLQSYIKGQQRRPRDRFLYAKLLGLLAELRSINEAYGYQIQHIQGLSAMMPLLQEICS

In the first experiment the target is human Peripheral-type Benzodiazepine Receptor (PBR), TSPO (gene 706) (UniProt P30536). Kind of experiment: NVS_MP_hPBR: NovaScreen (NVS) Membrane Protein Assay for human Peripheral-type Benzodiazepine Receptor (PBR) (AID 2283331).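 Also: hits reduce radioligand binding relative to DMSO baseline.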 The essentials:
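Cell-free radioligand displacement, human colonic membranes, 1 h exposure. Filter radiodetection read-out. Single-concentration duplicates (25 uM), then concentration-response for actives; DMSO negative control.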
Take `CO/N=C(/C(=O)OC)c1ccccc1COc1ccccc1C`: the AC50 (commonly the midpoint of the concentration-response curve, whichever way the signal moves) was 2.76 µM (active).

With `Cc1ccc2c(c1N)C(=O)c1ccccc1C2=O`, the AC50 is 13.9 µM (active).

As for `CCOP(=S)(Oc1ccc([N+](=O)[O-])cc1)c1ccccc1` (centres undefined), the call was inactive.

`c1ccc(OP(Oc2ccccc2)Oc2ccccc2)cc1`: the concentration at half-maximal activity (AC50) is 17.6 µM (active).

As for `C=CC(=O)OCC(CC)(COC(=O)C=C)COC(=O)C=C`, the AC50 was 17.2 µM (active).

Take `Nc1ccc2ccccc2c1`: the AC50 is 6.61 µM (active).

As for `O=P(Oc1ccccc1)(Oc1ccccc1)Oc1ccccc1`, the AC50 was 2.61 µM (active).

The target of a further experiment is rat Peripheral-type Benzodiazepine Receptor (PBR), Tspo (gene 24230) (UniProt P16257). In words: NVS_MP_rPBR: NovaScreen (NVS) Membrane Protein Assay for rat Peripheral-type Benzodiazepine Receptor (PBR) (AID 2283335). The essentials:
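Single-concentration duplicate screening at 25 uM preceded concentration-series retesting of actives. Binding of a specific radioligand to rat kidney membrane PBR was read by filtration radiodetection after 1 h, with plate-wise positive and negative controls.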
For the compound `CO/N=C(/C(=O)OC)c1ccccc1COc1ccccc1C`, the AC50 was 0.947 µM (active).

Turning to `Cc1ccc2c(c1N)C(=O)c1ccccc1C2=O`, the AC50 was 1.4 µM (active).

With `C=CC(=O)OCC(CC)(COC(=O)C=C)COC(=O)C=C`, the AC50 was 25 µM (active).

As to `Nc1ccc([N+](=O)[O-])cc1Cl`, the compound was called inactive.

Regarding `Nc1ccc2ccccc2c1`, the AC50 was 7.21 µM (active).

Take `O=S(=O)(c1ccc(O)cc1)c1ccc(O)cc1`: the AC50 is 4.76 µM (active).

Consider `O=P(Oc1ccccc1)(Oc1ccccc1)Oc1ccccc1`, for which the half-maximal activity concentration (AC50) was 1.96 µM (active).

`N#Cc1cc([N+](=O)[O-])ccc1N`: the AC50 was 25 µM (active).

For another experiment, the target named is bovine Gamma-Aminobutyric Acid Type A Receptor Agonist (GABAR Agonist), GABRA1 (gene 780973) (UniProt P08219). In words: NVS_LGIC_bGABAR_Agonist: NovaScreen (NVS) Ligand-Gated Ion Channel Assay for bovine Gamma-Aminobutyric Acid Type A Receptor Agonist (GABAR Agonist) (AID 2283338). The protocol: NVS_LGIC_bGABAR_Agonist is a biochemical, single-readout assay that uses extracted gene-proteins from Bovine cerebellar membranes in a tissue-based cell-free assay. Measurements were taken 1 hour after chemical dosing in a 48-well plate.NVS_LGIC_bGABAR_Agonist is one of one assay component(s) measured or calculated from the NVS_LGIC_bGABAR_Agonist assay. It is designed to make measurements of radioligand binding, a form of binding reporter, as detected with scintillation counting signals by Filter-based radiodetection technology.Data from the assay component NVS_LGIC_bGABAR_Agonist was analyzed into 1 assay endpoint. This assay endpoint, NVS_LGIC_bGABAR_Agonist, was analyzed in the positive analysis fitting direction relative to DMSO as the negative control and baseline of activity. Using a type of binding reporter, gain-of-signal activity can be used to understand changes in the binding as they relate to the gene GABRA1. Furthermore, this assay endpoint can be referred to as a primary readout, because the performed assay has only produced 1 assay endpoint. To generalize the intended target to other relatable targets, this assay endpoint is annotated to the ion channel intended target family, where the subfamily is ligand-gated ion channel.
Sequence of bovine Gamma-Aminobutyric Acid Type A Receptor Agonist (GABAR Agonist), GABRA1 (gene 780973) (P08219 whole entry, looked up): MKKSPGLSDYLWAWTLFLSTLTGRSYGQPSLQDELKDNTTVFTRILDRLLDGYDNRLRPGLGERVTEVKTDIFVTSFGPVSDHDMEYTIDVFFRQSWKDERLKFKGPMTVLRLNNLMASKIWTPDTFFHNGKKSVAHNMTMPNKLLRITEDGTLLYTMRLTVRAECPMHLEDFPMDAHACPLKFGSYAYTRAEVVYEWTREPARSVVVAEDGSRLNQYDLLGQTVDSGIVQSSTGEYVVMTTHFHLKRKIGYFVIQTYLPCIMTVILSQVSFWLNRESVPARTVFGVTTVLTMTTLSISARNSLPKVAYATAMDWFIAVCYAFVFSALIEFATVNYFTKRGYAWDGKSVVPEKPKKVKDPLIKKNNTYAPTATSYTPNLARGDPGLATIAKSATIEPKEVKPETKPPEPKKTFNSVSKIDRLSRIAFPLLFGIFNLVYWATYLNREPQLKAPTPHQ
Binding assays used specific radioligands (tritiated, iodinated) with non-radioactive competitive displacement ligands in agonist or antagonist protocols (as indicated) and various reference compounds and inhibitors to titrate specific binding to receptors and transporters. Most enzyme assays (CYPs, kinases, phosphatases, proteases, HDACs) used recombinant protein and specific substrates (fluorescence mostly, some colorimetric and radioactive) and inhibitors, followed by a biochemical separation of substrate and product. All assays for the biochemical HTS were initially run in duplicate at a single concentration (10 uM for CYP450 assays and 25 uM for all others). […] Each assay was run with positive and negative controls, and concurrent controls on every plate. The follow-up (secondary) screen tested active chemical-pairs in concentration series, as well as a few additional assays not tested in the primary screen, some selected negative inactives, and several cases re-run in the concentration series for confirmatory purposes.
Take `O=C(O)C(Cl)Cl`: the compound was classed as inactive.

Consider `CCCCN(CCCC)N=O`, for which the call was inactive.

Take `O=P(Oc1ccccc1)(Oc1ccccc1)Oc1ccccc1`: the result was inactive.

In the next experiment the target is human Constitutive Androstane Receptor (CAR), NR1I3 (gene 9970) (UniProt Q14994). In words: NVS_NR_hCAR_Antagonist: NovaScreen (NVS) Nuclear Receptor Binding Assay for human Constitutive Androstane Receptor Antagonism (CAR) (AID 2283344). The essentials:
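Single 25 uM duplicate primary screen, with concentration-series follow-up on actives. Cell-free binding format run in antagonist mode, TR-FRET signal taken 1 h post-dose; activity is signal loss relative to DMSO.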
`CC(C)(C)OOC(C)(C)C`: the result was inactive.

For `ClC1=C(Cl)C2(Cl)C3C(Cl)C(Cl)CC3C1(Cl)C2(Cl)Cl` (centres undefined), the outcome was inactive.

With `CCCN(CCC)c1c([N+](=O)[O-])cc(C(C)C)cc1[N+](=O)[O-]`, the compound was called inactive.

The target in another experiment is bovine Estrogen Receptor (ER), ESR1 (gene 407238) (UniProt P49884). Kind of experiment: NVS_NR_bER: NovaScreen (NVS) Nuclear Receptor Binding Assay for bovine Estrogen Receptor (ER) (AID 2283345).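 Also: actives lower the bound radioligand count which means they displace the ER ligand.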 A digest of the protocol: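 Cell-free radioligand binding with receptor from bovine uterine membranes, read by scintillation counting 18 h after dosing. Loss of specific binding was scored against DMSO; primary screen at 25 uM in duplicate, actives then run as concentration series.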
Sequence of bovine Estrogen Receptor (ER), ESR1 (gene 407238) (P49884 whole entry, looked up): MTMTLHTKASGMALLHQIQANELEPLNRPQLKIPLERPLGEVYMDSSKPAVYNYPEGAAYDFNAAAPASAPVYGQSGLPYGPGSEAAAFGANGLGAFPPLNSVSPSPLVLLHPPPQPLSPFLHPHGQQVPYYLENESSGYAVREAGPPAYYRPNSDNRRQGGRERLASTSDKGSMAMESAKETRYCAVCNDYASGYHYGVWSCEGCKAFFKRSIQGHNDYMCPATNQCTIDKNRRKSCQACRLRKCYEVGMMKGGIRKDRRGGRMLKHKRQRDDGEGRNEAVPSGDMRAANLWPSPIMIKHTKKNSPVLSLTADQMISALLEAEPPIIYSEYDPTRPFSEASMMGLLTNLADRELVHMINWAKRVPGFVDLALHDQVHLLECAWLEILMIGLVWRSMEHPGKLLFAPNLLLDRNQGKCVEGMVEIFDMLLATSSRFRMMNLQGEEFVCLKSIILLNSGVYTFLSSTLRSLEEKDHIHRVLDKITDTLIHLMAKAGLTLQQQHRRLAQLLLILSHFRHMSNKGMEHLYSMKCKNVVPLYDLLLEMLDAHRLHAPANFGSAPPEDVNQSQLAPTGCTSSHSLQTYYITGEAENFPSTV
As for `CO/N=C(/C(=O)OC)c1ccccc1COc1ccccc1C`, the call was inactive.

For `CC(Cl)(Cl)C(=O)O`, the compound was classed as inactive.

For the compound `OCC1CO1` (centres undefined), the outcome was inactive.

With `ClC1=C(Cl)C2(Cl)C3C(Cl)C(Cl)CC3C1(Cl)C2(Cl)Cl` (centres undefined), the result was inactive.

As to `Cc1ccc2c(c1N)C(=O)c1ccccc1C2=O`, the call was inactive.

With `CCOP(=S)(Oc1ccc([N+](=O)[O-])cc1)c1ccccc1` (centres undefined), the result was inactive.

Consider `CCCCc1ccc(O)cc1`, for which the outcome was inactive.

Turning to `c1ccc(OP(Oc2ccccc2)Oc2ccccc2)cc1`, the call was inactive.

`c1nc[nH]n1`: the outcome was inactive.

On to `C=CC(=O)OCC(CC)(COC(=O)C=C)COC(=O)C=C`, for which the AC50 is 42.2 µM (active).

Regarding `CCCN(CCC)c1c([N+](=O)[O-])cc(C(C)C)cc1[N+](=O)[O-]`, the outcome was inactive.

Take `O=[N+]([O-])c1ccccc1`: the call was inactive.

`CC1(C)CN=C(NN=C(/C=C/c2ccc(C(F)(F)F)cc2)/C=C/c2ccc(C(F)(F)F)cc2)NC1`: the outcome was inactive.

Consider `CCNc1nc(Cl)nc(NC(C)(C)C)n1`, for which the compound was called inactive.

`CCCCN(CCCC)SN(C)C(=O)Oc1cccc2c1OC(C)(C)C2`: the outcome was inactive.

Turning to `O=S(=O)(c1ccc(O)cc1)c1ccc(O)cc1`, the AC50 is 15.1 µM (active).

In the case of `ClC(Cl)(Cl)c1ccccc1`, the result was inactive.

As for `Nc1ccc(Sc2ccc(N)cc2)cc1`, the outcome was inactive.

For the compound `CCCCOCC1CO1` (centres undefined), the outcome was inactive.

A further experiment has as its target chimpanzee Androgen Receptor (AR), AR (gene 747460) (UniProt O97775). Kind of experiment: NVS_NR_cAR: NovaScreen (NVS) Nuclear Receptor Binding Assay for chimpanzee Androgen Receptor (AR) (AID 2283346).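 Also: radioligand displacement from AR measured by scintillation counting in a cell-free assay; a loss of bound radioligand signal versus DMSO counts as binding.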 A digest of the protocol:
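Radioligand binding to chimpanzee AR expressed in Sf9/Sf21 cells, cell-free, measured 72 h after dosing by lysate-based scintillation counting. Loss of signal vs DMSO; initial duplicate screen at 25 uM, actives retested in concentration series.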
For the compound `O=C(O)CF`, the compound was called inactive.

Turning to `O=NN1CCCC1`, the compound was called inactive.

In the case of `CCCCc1ccc(O)cc1`, the compound was called inactive.

For the compound `CC1(C)CN=C(NN=C(/C=C/c2ccc(C(F)(F)F)cc2)/C=C/c2ccc(C(F)(F)F)cc2)NC1`, the AC50 was 25 µM (active).
